Source: ChEMBL document CHEMBL3988442, “University of Dundee, Small-Polar-MMV Screening Library” (2021)
For some assays here: Results with a measured potency or affinity are listed apart.

Key:
Design in all cases: scale not given: direction of the effect not stated beside the values
[1] = target: Protein translocase subunit SecA (Escherichia coli (strain K12)) (UniProt P10408); assay: Assay to Identify E. coli SecA ATPase Inhibitors; format: functional; details: 30 µM
[2] = target: T1, Ubiquitin-activating enzyme e1, putative (Leishmania donovani (strain BPK282A1)) (UniProt E9BSI1); assay: Leishmania donovani Ubiquitin Activating Enzyme (LdE1); format: functional; details: 30 µM
T1 sequence (whole entry): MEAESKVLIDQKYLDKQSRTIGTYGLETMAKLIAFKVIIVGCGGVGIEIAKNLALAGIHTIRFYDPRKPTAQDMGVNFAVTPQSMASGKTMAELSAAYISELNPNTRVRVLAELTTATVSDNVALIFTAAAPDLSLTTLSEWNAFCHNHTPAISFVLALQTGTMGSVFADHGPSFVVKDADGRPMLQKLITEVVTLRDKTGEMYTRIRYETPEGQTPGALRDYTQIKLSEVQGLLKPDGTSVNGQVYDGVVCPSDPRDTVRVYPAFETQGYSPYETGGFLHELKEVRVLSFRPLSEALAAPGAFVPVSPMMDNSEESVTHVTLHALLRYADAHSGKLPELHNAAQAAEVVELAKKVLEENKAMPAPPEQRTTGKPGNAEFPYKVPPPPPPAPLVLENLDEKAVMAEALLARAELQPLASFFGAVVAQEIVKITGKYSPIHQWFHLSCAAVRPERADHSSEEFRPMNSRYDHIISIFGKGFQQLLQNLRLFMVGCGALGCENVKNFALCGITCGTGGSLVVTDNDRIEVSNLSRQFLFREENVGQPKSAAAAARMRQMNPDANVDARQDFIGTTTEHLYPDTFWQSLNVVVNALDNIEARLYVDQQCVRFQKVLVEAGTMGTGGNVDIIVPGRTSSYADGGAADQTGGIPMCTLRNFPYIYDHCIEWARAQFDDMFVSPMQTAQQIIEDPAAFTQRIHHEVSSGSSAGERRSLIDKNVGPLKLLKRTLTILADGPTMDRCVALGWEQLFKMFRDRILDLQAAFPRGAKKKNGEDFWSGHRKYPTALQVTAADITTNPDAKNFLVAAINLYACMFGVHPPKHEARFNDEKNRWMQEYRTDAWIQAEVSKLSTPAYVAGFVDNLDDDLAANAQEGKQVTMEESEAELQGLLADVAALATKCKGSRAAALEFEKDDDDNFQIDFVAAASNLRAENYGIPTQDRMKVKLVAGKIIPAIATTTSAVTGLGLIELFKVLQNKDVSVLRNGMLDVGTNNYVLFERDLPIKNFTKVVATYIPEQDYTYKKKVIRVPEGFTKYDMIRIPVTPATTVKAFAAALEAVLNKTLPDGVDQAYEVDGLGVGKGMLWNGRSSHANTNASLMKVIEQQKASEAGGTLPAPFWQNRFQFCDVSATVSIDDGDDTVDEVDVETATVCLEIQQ

[3] = target: AMP-activated protein kinase, AMPK (Homo sapiens) (UniProt P54646+O43741+P54619+Q9UGJ0+Q9Y478+Q13131+Q9UGI9); assay: AMP-dependent Kinase enzyme assay. An in vitro enzyme assay that detects ADP turnover that is directly proportional to AMPK activity. This uses naive AMPK that is activated during the assay with MK-8722; format: functional; details: 30 µM
[4] = target: Sialic acid-binding Ig-like lectin 9 (Homo sapiens) (UniProt Q9Y336); assay: Hs-Siglec9 ALPHAscreen SOP 20170721; details: 10 µM
Trypanosoma cruzi = assay: Trypanosoma cruzi phosphomannomutase and mannose-1-phosphate guanylyltransferase assay; format: functional; details: 10 µM
[5] = target: T2, Arginase-2, mitochondrial (Homo sapiens) (UniProt P78540); assay: in vitro enzyme assay to detect the production of urea directly proportional to the activity of Arginase II; format: functional; details: 33.3 µM; further: in the data most compounds retested in dose-response had high values
T2 sequence (whole entry): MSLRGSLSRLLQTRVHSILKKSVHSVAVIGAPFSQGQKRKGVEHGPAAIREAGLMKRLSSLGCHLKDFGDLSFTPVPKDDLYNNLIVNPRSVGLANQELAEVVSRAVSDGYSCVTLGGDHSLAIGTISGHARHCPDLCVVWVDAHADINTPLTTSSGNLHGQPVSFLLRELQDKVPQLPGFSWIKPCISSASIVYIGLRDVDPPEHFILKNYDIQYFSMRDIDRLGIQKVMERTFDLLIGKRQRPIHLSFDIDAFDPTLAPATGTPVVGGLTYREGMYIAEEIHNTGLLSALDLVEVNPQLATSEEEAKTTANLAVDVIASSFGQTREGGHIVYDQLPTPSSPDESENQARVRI

[6] = target: T3, Proteasome subunit beta (Trypanosoma cruzi) (UniProt O96673); assay: Trypanosoma cruzi proteasome chymotrypsin-like activity (TcProtChymo) assay.; further: in the data most compounds retested in dose-response had high values; format: functional; details: 9.37 µM
T3 sequence (whole entry): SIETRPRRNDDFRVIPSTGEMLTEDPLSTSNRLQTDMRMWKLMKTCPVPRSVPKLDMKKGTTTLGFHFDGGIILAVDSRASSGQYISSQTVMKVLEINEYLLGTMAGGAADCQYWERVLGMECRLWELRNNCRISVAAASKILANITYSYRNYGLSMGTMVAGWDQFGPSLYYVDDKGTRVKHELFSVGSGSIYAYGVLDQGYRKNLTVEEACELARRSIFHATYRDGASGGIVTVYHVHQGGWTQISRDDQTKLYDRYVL

Homo sapiens = species on record: Homo sapiens; assay: To identify inhibition of the IFN signalling (Jak-Stat) pathway via expression of an eGFP reporter gene under the control of an IFN-stimulated response element (ISRE) containing MxA promoter.; format: functional; details: 30 µM
[7] = target: T4, Tyrosyl-tRNA synthetase, putative (Trypanosoma cruzi (strain CL Brener)) (UniProt Q4DSP6); assay: Trypanosoma cruzi tyrosyl tRNA synthetase (TcYRS) _High Tyrosine SOP; format: functional; details: 30 µM; further: in the data most compounds retested in dose-response had high values
T4 sequence (whole entry): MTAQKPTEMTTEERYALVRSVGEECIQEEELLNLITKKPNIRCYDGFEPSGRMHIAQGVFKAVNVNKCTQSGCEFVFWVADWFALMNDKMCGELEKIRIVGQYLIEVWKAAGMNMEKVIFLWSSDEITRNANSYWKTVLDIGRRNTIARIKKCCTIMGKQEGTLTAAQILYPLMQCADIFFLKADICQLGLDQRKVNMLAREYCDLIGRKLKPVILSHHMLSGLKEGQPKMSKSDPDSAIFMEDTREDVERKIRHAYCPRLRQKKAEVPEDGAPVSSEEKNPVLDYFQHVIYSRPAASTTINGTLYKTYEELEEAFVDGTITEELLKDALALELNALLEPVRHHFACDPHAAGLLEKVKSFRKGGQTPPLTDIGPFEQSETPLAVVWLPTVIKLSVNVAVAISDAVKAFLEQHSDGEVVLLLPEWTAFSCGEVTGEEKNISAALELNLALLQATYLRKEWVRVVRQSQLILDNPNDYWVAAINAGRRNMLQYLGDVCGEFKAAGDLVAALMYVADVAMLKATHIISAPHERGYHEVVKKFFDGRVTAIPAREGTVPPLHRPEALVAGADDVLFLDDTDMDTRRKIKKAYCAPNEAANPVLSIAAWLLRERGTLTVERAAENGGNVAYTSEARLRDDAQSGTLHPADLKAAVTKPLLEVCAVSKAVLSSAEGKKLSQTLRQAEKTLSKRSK

[8] = target: T4, Tyrosyl-tRNA synthetase, putative (Trypanosoma cruzi (strain CL Brener)); assay: Trypanosoma cruzi tyrosyl tRNA synthetase (TcYRS) SOP; format: functional; details: 30 µM
[9] = target: Chromo domain-containing protein 1 (Saccharomyces cerevisiae (strain ATCC 204508 / S288c) (Baker's yeast)) (UniProt P32657); assay: ScCHD-1 Enzyme Inhibition Assay; format: functional; details: 30 µM; further: in the data most compounds retested in dose-response had high values
Chain of Chromo domain-containing protein 1 (Saccharomyces cerevisiae (strain ATCC 204508 / S288c) (Baker's yeast)) (P32657 whole entry, the tested form may be a part): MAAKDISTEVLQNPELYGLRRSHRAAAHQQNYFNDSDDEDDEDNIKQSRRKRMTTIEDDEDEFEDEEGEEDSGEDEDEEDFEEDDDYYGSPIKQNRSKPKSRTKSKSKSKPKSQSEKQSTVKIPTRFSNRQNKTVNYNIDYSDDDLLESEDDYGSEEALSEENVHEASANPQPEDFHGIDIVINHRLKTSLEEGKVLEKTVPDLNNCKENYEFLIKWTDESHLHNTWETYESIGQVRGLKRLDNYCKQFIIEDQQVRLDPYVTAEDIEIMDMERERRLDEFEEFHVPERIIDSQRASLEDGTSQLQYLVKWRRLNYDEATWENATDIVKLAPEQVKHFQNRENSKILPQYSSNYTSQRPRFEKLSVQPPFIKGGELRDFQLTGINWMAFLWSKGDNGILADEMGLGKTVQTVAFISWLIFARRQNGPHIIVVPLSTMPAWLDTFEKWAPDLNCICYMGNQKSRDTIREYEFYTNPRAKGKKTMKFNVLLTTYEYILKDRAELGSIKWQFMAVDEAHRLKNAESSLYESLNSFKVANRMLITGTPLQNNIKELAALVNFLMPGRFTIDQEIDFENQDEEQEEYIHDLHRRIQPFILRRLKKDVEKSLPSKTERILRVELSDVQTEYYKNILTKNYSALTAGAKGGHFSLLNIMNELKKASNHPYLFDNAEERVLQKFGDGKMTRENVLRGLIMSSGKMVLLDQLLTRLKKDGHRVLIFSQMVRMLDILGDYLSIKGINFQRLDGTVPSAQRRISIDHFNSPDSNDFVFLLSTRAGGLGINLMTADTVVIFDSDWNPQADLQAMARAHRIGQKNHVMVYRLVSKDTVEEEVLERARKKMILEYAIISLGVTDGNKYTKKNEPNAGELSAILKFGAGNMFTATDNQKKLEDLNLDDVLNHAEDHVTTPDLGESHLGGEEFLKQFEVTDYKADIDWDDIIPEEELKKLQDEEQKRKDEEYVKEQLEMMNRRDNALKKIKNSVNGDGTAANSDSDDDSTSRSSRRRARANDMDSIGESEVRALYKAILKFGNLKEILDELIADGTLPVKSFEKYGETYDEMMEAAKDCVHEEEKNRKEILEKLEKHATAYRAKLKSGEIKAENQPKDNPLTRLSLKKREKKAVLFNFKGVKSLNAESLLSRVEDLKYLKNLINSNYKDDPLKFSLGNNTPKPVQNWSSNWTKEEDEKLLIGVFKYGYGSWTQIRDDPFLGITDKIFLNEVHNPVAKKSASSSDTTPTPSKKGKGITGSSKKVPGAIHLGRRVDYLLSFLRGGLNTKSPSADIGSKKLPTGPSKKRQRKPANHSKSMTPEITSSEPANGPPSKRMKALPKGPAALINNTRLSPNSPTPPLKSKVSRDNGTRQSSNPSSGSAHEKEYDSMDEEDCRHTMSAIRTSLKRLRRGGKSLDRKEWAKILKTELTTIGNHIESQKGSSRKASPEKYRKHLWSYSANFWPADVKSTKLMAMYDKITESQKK

Chain of Sialic acid-binding Ig-like lectin 9 (Homo sapiens) (Q9Y336 whole entry): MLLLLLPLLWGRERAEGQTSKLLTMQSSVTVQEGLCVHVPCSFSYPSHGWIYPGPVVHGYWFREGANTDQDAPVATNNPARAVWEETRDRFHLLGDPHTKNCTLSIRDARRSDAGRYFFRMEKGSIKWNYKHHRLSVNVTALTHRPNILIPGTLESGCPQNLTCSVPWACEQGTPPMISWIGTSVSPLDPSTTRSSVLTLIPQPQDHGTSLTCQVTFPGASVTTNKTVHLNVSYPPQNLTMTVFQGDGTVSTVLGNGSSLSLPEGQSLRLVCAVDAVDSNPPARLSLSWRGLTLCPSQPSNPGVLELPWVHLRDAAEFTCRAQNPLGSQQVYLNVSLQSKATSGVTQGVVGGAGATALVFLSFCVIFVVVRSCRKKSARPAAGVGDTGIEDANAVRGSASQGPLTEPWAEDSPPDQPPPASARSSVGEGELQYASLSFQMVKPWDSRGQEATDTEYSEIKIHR
Chain of Protein translocase subunit SecA (Escherichia coli (strain K12)) (P10408 whole entry): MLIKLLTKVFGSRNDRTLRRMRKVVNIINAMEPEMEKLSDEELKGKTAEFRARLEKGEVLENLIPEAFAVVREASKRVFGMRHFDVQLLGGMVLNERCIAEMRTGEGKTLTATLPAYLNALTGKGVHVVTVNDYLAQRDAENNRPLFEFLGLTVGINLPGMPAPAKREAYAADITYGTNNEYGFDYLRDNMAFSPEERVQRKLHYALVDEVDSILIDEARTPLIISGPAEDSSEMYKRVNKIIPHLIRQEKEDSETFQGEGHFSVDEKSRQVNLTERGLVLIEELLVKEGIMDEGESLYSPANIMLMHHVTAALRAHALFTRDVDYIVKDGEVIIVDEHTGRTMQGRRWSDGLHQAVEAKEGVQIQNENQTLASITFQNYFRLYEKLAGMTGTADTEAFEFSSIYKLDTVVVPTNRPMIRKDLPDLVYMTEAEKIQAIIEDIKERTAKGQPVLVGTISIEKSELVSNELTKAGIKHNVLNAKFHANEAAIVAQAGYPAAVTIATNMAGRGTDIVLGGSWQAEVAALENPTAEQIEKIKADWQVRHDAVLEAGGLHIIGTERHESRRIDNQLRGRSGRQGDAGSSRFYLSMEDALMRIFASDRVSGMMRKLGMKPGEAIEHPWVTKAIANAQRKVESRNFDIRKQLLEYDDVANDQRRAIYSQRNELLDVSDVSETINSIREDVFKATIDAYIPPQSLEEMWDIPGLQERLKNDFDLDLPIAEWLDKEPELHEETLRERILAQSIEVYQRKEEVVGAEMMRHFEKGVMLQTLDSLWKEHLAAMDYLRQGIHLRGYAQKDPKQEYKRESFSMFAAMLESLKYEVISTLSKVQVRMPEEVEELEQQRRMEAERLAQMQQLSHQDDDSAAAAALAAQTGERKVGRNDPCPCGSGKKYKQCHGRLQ

| SMILES | Percent Effect [1] | Percent Effect [2] | Percent Effect [3] | Percent Effect [4] | Percent Effect (Trypanosoma cruzi) | Percent Effect [5] | Percent Effect [6] | Percent Effect (Homo sapiens) | Percent Effect [7] | Percent Effect [8] | Percent Effect [9] |
| --- | --- | --- | --- | --- | --- | --- | --- | --- | --- | --- | --- |
| Cc1cc(C)c2c(c1)C1(CC(=O)Nc3c1cnn3C(C)C)C(=O)N2 (configuration not stated) | 0.0889% | 4% | 4.34% | 1.54% | 0.982% | -6.16% | 8.87% | 21.1% | 3.17% | 2.56% | -5.39% |
| CCn1cc(CN(C)S(=O)(=O)c2ccc(NC(C)=O)cc2)cn1 | 2.78% | 14.7% | 5.54% | -0.366% | -2.95% | -15% | 7.39% | 18% | 1.06% | 7.69% | -7.39% |
| CN(Cc1nc(C2CC2)no1)C1CCCN(c2cccnn2)C1 (configuration not stated) | -1.65% | -17.7% | 11.7% | 7.67% | 1.6% | 1.14% | -0.573% | -0.447% | 6.4% | 3.8% | 4.91% |
| COCc1cccc(NC(C)C(=O)N(C)Cc2ccccc2)c1 (configuration not stated) | -8.46% | 10.8% | -16.3% | 48% | 7.92% | 33.5% | -1.46% | -2.64% | 6.45% | 13.6% | -14.3% |
| Cn1cc(CN2CCN(Cc3nccn3C)CC2)cn1 | 1.49% | 10.8% | 7.76% | -5.51% | -8.31% | -1.24% | 7.12% | 43.3% | 0% | 1.24% | -4.77% |
| Cc1ccc(CC(=O)N2CCCC(c3nc(C)cs3)C2)cn1 (configuration not stated) | -5.58% | -2.7% | -3.92% | 13.4% | -0.0929% | -0.554% | 0.539% | -13.1% | 0.99% | -6.1% | 7.44% |
| O=c1oc(-c2cccs2)nn1CC(O)c1ccc(F)cc1 (configuration not stated) | -3.82% | 0% | -2.3% | 3.88% | 3.41% | -1.04% | 13.9% | 18.7% | 6.01% | 18.5% | -5.35% |
| O=C([C@H]1C[C@H]2OCC[C@H]2N(C(=O)C2CCOCC2)C1)N1CCCCO1 | -5.69% | 13.3% | -3.93% | 1.16% | 1.93% | -50.4% | 2.73% | -17.9% | 9.38% | 22.5% | -6.17% |
| COc1ncccc1NC(=O)N1CCC(CNC(C)=O)CC1 | -3.02% | 5.33% | -2.93% | 4.72% | 3.02% | 3.12% | 7.5% | 20.5% | 4.92% | 13.6% | -8% |
| CCN1CCN(C(=O)c2cc(C(=O)OC)nn2-c2ccccc2)CC1 | -1.39% | 18.4% | 3.57% | -5.6% | -5.26% | 11.5% | 15.2% | 20.6% | 7.35% | 7.32% | -8.31% |
| O=C(COCC1CC1)N1CCCC(n2cncn2)C1 (configuration not stated) | 1.39% | 10.8% | -12% | -7.81% | -3.3% | -2.81% | 13% | 12.5% | 1.48% | 16.1% | -2.64% |
| COCc1cccc(CNC(=O)CN2CCCC2c2noc(C)n2)c1 (configuration not stated) | -2.68% | 23.7% | -2.93% | 3.2% | 5.83% | -2.68% | 15.5% | 1.75% | 4.41% | 24.4% | -13% |
| COc1ccc(CNC(C)c2cccc(Cl)c2)c(OC)c1OC (configuration not stated) | -1.96% | 10.7% | -5.69% | 5.99% | 6.52% | 4.69% | 5.58% | 16.5% | 0.546% | 6.17% | -1.65% |
| c1cnc(N2CCC3(COCc4cnc(-c5cccnc5)nc43)C2)nc1 (configuration not stated) | -3.71% | -2.7% | 12.2% | -3.8% | -1.86% | -5.41% | 1.11% | 3.84% | -1.08% | -10.3% | -4.41% |
| CC(C)c1ccc(OCCC(=O)N2CCC(CC(N)=O)CC2)cc1 | -3.21% | 5.26% | 5.06% | 6.24% | 6.58% | -2.68% | 11% | 5.75% | 4.41% | 12.2% | -9.8% |
| CCOc1cccc(C(C)NCc2ccc(OC)c(OC)c2OC)c1 (configuration not stated) | -3% | 16% | -4.66% | 15.5% | 8.08% | 4.69% | 11.2% | 43.6% | 7.1% | 21% | -6.92% |
| Cc1ccc(CNCc2nnc3n2CCCC3C(F)(F)F)s1 (configuration not stated) | -1.65% | 8% | -7.92% | 8.27% | 5.36% | 4.69% | 18% | 11.4% | 9.29% | 21% | -5.37% |
| Cn1cc(C[C@H]2[C@H](O)CCN2CC2CC2)cn1 | -2.02% | -2.7% | 6.23% | 1.34% | 1.27% | -32.8% | 11.2% | 1.21% | 5.41% | 5.13% | 0.853% |
| O=c1cc2c(nn1CN1CCN(c3cccc(Cl)c3)CC1)CCC2 | -3.06% | 6.67% | 0.948% | 5.21% | 0.589% | -6.87% | 19% | 4.05% | 6.35% | 12.8% | -2.65% |
| NC(=O)CCN1CCC(C(=O)c2cc(F)ccc2F)CC1 | -1.09% | 7.89% | -2.87% | -1.51% | 3.21% | -5.92% | 0.671% | -0.792% | 3.19% | 2.6% | -16% |
| CCc1ncc2c(n1)CN(Cc1nc(-c3ccccn3)no1)CC2 | -8.41% | 15.8% | -29.3% | 15.4% | 11.7% | 1.44% | 2.79% | -20.6% | 15.3% | 25.9% | -10.3% |
| O=C(NS(=O)(=O)c1ccc2c(c1)OCCO2)c1ccc(Br)cc1F | -3.37% | -13.9% | 13.5% | 1.7% | -2.36% | 1.07% | 12% | -21.1% | -13.5% | -15.2% | -10.5% |
